Most compounds without a hit are left out; they make up all but 2.9% or so of the library.
DAGLB inh: DAGLB lipase inhibitors, primary screen, biochemical, fluorescence, HTS. inhibition, % at 5.17 µM. 0.059% of 340,000 active. AID 504411, 2011. HEK293T DAGLB membrane lysate, EnzChek fluorogenic substrate. Diacylglycerol lipase-beta (Homo sapiens), Q8NCG7; in the data active = inhibition above about 34%
Rtt109 Vps75: inhibitors of C. albicans Rtt109/Vps75 HAT, primary screen, biochemical, ThioGlo CoA-SH fluorescence, plate reader; Histone acetyltransferase RTT109 (Candida albicans (strain SC5314 / ATCC MYA-2876)), …; purified Rtt109/Vps75, 4 h; inhibition, % at 34.9 µM; 0.16% of 330,000 active;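 active = inhibition of at least 50% in every replicate; inconclusive = best replicate reaches 50% inhibition but some replicates fall short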
sPLA2-III inh: human group III sPLA2 inhibitors, primary screen, biochemical, QFRET, BODIPY PC-A2 liposome substrate | Group 3 secretory phospholipase A2 (Homo sapiens), Q9NZ20 | QFRET BODIPY PC-A2 liposome hydrolysis, fluorescence | inhibition, % at 12.2 µM | 0.56% of 370,000 active | AID 743126, 2013;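 active = inhibition above mean plus 3 SD of compounds lying within the high and low control bounds, cut at about 19% in these data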
Myeloid diff 2: induction of myeloid progenitor differentiation, primary screen, cell-based, flow cytometry, MLPCN library; ER-HoxA9 myeloid progenitors, lysozyme-GFP differentiation; calls only at 10 µM; 1% of 360,000 active; AID 624256, 2012;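 active = normalized GFP-positive differentiation at or above the plate's own cutoff, the solvent-only control mean plus 3 SD; inconclusive = no clear call, values can overlap the other calls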;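 note: cells exposed to compound for four days before flow analysis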
H9c2 protect: cardioprotection against H2O2-induced cell death, primary screen, uHTS, H9c2 cells, ATPLite luminescence; H9c2 cardiomyocytes, H2O2 injury protection, 2 h; protection from H2O2 cell death, % at 20 µM; 0.63% of 360,000 active;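 active = compounds giving at least 50% protection of heart cells from peroxide-induced death in the single-dose screen, raw or plate-pattern-corrected value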
ABHD5-PLIN5 inh: ABHD5-PLIN5 interaction inhibitors, primary screen, cell lysate, split luciferase complementation, luminescence; Split G. princeps luciferase complementation, 4 h; inhibition, % at 4 µM; 0.78% of 360,000 active;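 active = inhibition above the mean inhibition across every tested compound plus 3 SD, cut at about 22% in these data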
ABHD5-PLIN5 conf: ABHD5-PLIN5 interaction inhibitors, confirmation, biochemical, luminescence. 67% of 2,200 active. shares compounds with ABHD5-PLIN5 inh. inhibition, % at 4 µM; in the data active = inhibition above about 23%
HNF4 counter: HNF4 dimerization inhibitors, counter-screen for ABHD5-PLIN5 interaction inhibitor project, biochemical, split-luciferase complementation, luminescence; shares compounds with ABHD5-PLIN5 inh; inhibition, % at 4 µM; 77% of 2,200 active; AID 651674, 2012;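 active = mean inhibition across replicate wells exceeding the computed hit threshold, cut at about 13% in these data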;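 note: light from luciferase halves that rejoin when HNF4 fusion proteins dimerize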
Target sequence (P41235 whole entry, looked up, the tested form may be a part): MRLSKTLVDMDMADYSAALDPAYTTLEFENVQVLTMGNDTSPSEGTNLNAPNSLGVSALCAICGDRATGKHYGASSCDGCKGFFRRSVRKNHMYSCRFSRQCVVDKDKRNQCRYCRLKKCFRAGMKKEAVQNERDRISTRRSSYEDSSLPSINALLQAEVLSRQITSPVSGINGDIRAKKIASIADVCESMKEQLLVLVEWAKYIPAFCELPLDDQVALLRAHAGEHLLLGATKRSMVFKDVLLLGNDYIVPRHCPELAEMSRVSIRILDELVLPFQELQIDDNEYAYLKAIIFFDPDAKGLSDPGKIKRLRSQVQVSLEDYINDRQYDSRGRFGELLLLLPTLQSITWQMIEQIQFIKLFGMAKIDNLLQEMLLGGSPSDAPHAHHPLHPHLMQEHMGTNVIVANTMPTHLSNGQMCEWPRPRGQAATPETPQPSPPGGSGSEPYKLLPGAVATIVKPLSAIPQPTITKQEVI
Large screens that a line does not name were inactive (follow-up assays come after a bar, where shown); ! = a repeat was not active.

O=C(CSc1n[nH]c(-c2cccnc2)n1)Nc1ccc([N+](=O)[O-])cc1	none
O=C(NCc1ccc2c(c1)OCO2)c1nc(S(=O)(=O)Cc2ccccc2F)ncc1Cl	ABHD5-PLIN5 inh 76 | ABHD5-PLIN5 conf 84 | HNF4 counter 106
CC(=O)/C(=N/Nc1ccccc1Cl)Sc1nnc(C(O)c2ccccc2)n1-c1ccccc1 (stereo unspecified)	none
COc1ccc2nc3ccccc3nc2c1NC(=O)c1ccc(Cl)cc1	none
O=C1CCCCCCCCCC/C(=N\O)CCCO1	ABHD5-PLIN5 inh 92 (no result: DAGLB inh, Rtt109 Vps75) | ABHD5-PLIN5 conf inactive | HNF4 counter inactive
CC(C)(C)OC(=O)N1CCCC(C(=O)Nc2ccc(C(=O)NC3CC3)cc2)C1 (stereo unspecified)	ABHD5-PLIN5 inh 35 | ABHD5-PLIN5 conf inactive | HNF4 counter inactive
S=C(NCCc1ccccn1)NC1CC2CCC1C2 (stereo unspecified)	ABHD5-PLIN5 inh 62.5 | ABHD5-PLIN5 conf inactive | HNF4 counter inactive
O=C(NC1CCCC1)c1ccc(Cn2c(=O)[nH]c3ccsc3c2=O)cc1	none
O=C(/C=C/c1ccc(OCc2ccccc2)c(OCc2ccccc2)c1)c1cccnc1	ABHD5-PLIN5 inh 26.1 | ABHD5-PLIN5 conf 87.1 | HNF4 counter 77.8
Cc1ccc(NC(=O)Cn2sc3nc(C)cc(C)c3c2=O)c(Cl)c1	Rtt109 Vps75 154, ABHD5-PLIN5 inh 65 | ABHD5-PLIN5 conf inactive | HNF4 counter 98
O=C1C=CC(n2cc(F)c(=O)[nH]c2=O)O1 (stereo unspecified)	ABHD5-PLIN5 inh 30.8 (no result: Rtt109 Vps75, Myeloid diff 2) | ABHD5-PLIN5 conf 41.8 | HNF4 counter 33.1
CC(=O)Nc1ccc(S(=O)(=O)Nc2ccc3c(c2)n(C)c(=O)n3C)c(C)c1	none
OC(CNCC1CCCO1)Cn1c2ccc(Cl)cc2c2cc(Cl)ccc21 (stereo unspecified)	Rtt109 Vps75 inconclusive, ABHD5-PLIN5 inh 35.4 | ABHD5-PLIN5 conf inactive | HNF4 counter inactive
COc1ccc(C2=NN(C(=O)COC(=O)c3ccc(S(C)(=O)=O)c([N+](=O)[O-])c3)C(c3ccco3)C2)cc1 (stereo unspecified)	ABHD5-PLIN5 inh 28.9 (no result: Myeloid diff 2) | ABHD5-PLIN5 conf 50.7 | HNF4 counter 89.6
COc1ccc(C(=O)Cn2nc(CNc3ccc(Br)cc3)[n+]3c2CCCCC3)cc1	ABHD5-PLIN5 inh 37.1 | ABHD5-PLIN5 conf 23.2 | HNF4 counter 14.2
Cc1ccc2nc(-c3ccco3)c(Cc3cccc(F)c3)n2c1	ABHD5-PLIN5 inh 56.4 (no result: DAGLB inh, Rtt109 Vps75) | ABHD5-PLIN5 conf inactive | HNF4 counter 19.9
CCCCCN(C(=O)NC(=O)Nc1ccccc1C)S(=O)(=O)c1ccccc1	none
CCOC(=O)C1(Cc2ccc(Cl)cc2)CCN(C(C)Cc2ccc(O)c(OC)c2)CC1 (stereo unspecified)	none
COC(=O)c1cc(=O)n(-c2ccccc2)c(=Nc2ccccc2)s1	ABHD5-PLIN5 inh 38 | ABHD5-PLIN5 conf 57 | HNF4 counter 39
COc1cccc(NC(=O)COC(=O)CC(NC(N)=O)c2ccc(Cl)cc2)c1 (stereo unspecified)	none
O=C(O)COc1ccc(/C=N/n2c(COc3ccccc3)nc3ccccc3c2=O)cc1	none
CC(=O)c1cccc(Nc2c([N+](=O)[O-])c(=O)oc3ccccc23)c1	none
c1ccc(C2Nc3ccccc3-c3nc4ccccc4n32)cc1 (stereo unspecified)	none
CCOc1ccccc1NC(=O)c1nc(S(=O)(=O)Cc2cccc(C)c2)ncc1Cl	Myeloid diff 2 inconclusive
COc1ccccc1NC(=O)C1=C(C)Nc2nnnn2C1c1cc(Br)ccc1OC (stereo unspecified)	none
N[C@@H](CO)c1nnc([C@H](Cc2ccc(O)cc2)NC(=O)C2CCNCC2)o1	none
N#C/C(=C\Nc1ccc2c(c1)OCCO2)c1nc(-c2ccccc2)cs1	none (no result: Rtt109 Vps75)

Compound activity deposited in PubChem BioAssay by several laboratories.
